Source: PubChem
The list is not random: actives were taken first. Their share in the collection is about 8%.
MARV entry inh: Marburg virus entry inhibition. Potency, µM (series often up to 49.2 µM), actives largely listed as inhibitors. AID 720532. 18,000 compounds, 6.5% hits. Marburg virus pseudotype entry/binding inhibition, cell-based
Lassa entry: inhibitors of Lassa virus binding or entry into cells | 18,000 compounds, 4.1% hits | Potency, µM (series often up to 49.2 µM), most hits filed as inhibitors | Lassa virus pseudotyped entry inhibition, cell-based qHTS
Each line names hits and unclear results; the compound was inactive in the other large screens; ! = not active in a repeat. Calls follow the shape of the full dose curve; tested in HEK293 cells.

C=C[C@]1(C)C[C@@H](OC(=O)CO)[C@]2(C)[C@H](C)CC[C@]3(CCC(=O)[C@H]32)[C@@H](C)[C@@H]1O	none
O=C(CCCN1CCC(O)(c2ccc(Br)cc2)CC1)c1ccc(F)cc1	MARV entry inh inconclusive
O=C(O)c1ccccc1Nc1cccc(OCc2ccc3ccccc3n2)c1	MARV entry inh inconclusive, Lassa entry 16µM
Cc1ccccc1-c1cncnc1Nc1ccc(F)cc1	none
CCC(Sc1ccccc1)C(=O)OC1CC2CCC(C1)N2C (stereo unspecified)	MARV entry inh 8.9µM
CNC(=S)S	none
Nc1ccn(C2OC(CO)C(O)C2O)c(=O)n1 (stereo unspecified)	MARV entry inh 1µM!, Lassa entry 1.26µM!
O=C(CSc1ncccn1)NCC1Cc2cccc(-c3ncccn3)c2O1 (stereo unspecified)	MARV entry inh 141µM
Oc1ccc(OCc2ccccc2)cc1	Lassa entry inconclusive
CC(C)(CO)[C@H](O)C(=O)NCCC(=O)O	none
CCCCCCCCC(=O)NCc1ccc(O)c(OC)c1	none
COc1ccc2ccccc2c1CN1CCCC(n2cc(C(=O)N3CCCC3)nn2)C1 (stereo unspecified)	none
Cn1cnnc1Sc1ccc(CN2CCOc3ccc(C4=Cc5ccccc5C4)cc3C2)o1	none
COc1ccc(-c2cc3ccccc3c(=O)o2)cc1	none
O=c1c(O)c(-c2cc(O)c(O)c(O)c2)oc2cc(O)cc(O)c12	MARV entry inh 11µM
COc1ccc(CNc2cc(-c3ccccc3CN(C)C)ncn2)c(OC)c1	MARV entry inh 10µM
O=S1(=O)CC(N2CCN(CCO)CC2)CN1CCc1ccccc1 (stereo unspecified)	none
Nc1nc(=S)c2[nH]cnc2[nH]1	MARV entry inh 3.2µM, Lassa entry 2.8µM
CNCCC(Oc1ccccc1OC)c1ccccc1 (stereo unspecified)	MARV entry inh inconclusive
Cc1cc2nc3c(=O)[nH]c(=O)nc-3n(C[C@H](O)[C@H](O)[C@H](O)COP(=O)(O)OP(=O)(O)OC[C@H]3O[C@@H](n4cnc5c(N)ncnc54)[C@H](O)[C@@H]3O)c2cc1C	none
C[C@@H]1N[S+](=O)([O-])c2c(F)cccc2O[C@H]1c1ccccc1	none
CC(=O)Nc1ccccc1-c1nc(CNC(=O)c2ccc(-n3cccn3)cc2)c(C)o1	MARV entry inh inconclusive
CO[C@H]1[C@H](NC(=O)c2ccsc2)c2ccccc2C12CCN(Cc1cc(Cl)ccc1O)CC2	MARV entry inh 14µM
IC(I)I	none
CC(=O)OC1CCC2(C)C(=CCC3C2CCC2(C)C3C[C@@H]3O[C@]32C(C)=O)C1 (stereo partly specified)	none
CNCCCCCCCCSc1nc(C(C)C)ccc1C(=O)c1cccs1	MARV entry inh 5.62µM, Lassa entry inconclusive
O[C@@H](CNC[C@H](O)[C@H]1CCc2cc(F)ccc2O1)[C@@H]1CCc2cc(F)ccc2O1	MARV entry inh 10µM, Lassa entry inconclusive
CCS(=O)(=O)N1CCC[C@H]2CN3CCc4cc(OC)ccc4[C@@H]3C[C@@H]21	none
C[N+](C)(C)CCOC(=O)C(O)(c1ccccc1)c1ccccc1	none
Fc1ccc(Nc2nccc(-c3c(-c4ccc(C(F)(F)F)cc4)nn4ncccc34)n2)cc1F	none
C=CCN=C1N[C@@H](c2ccccc2)[C@H](C(=O)OC)[C@@H](C)N1CC	none
C=CS(=O)(=O)O	MARV entry inh 22µM
CCCC[C@@H](C=O)NC(=O)[C@H](CC(C)C)NC(=O)[C@H](CC(C)C)NC(C)=O	MARV entry inh 0.0891µM, Lassa entry 10µM
CCn1c(=O)[nH]c2ccccc21	none
CCCCCCCCCCCCC/C=C/[C@@H](O)[C@H](COP(=O)([O-])OCC[N+](C)(C)C)NC(=O)CCCCCCCCCCCCCCCCC	none
Cc1c(C(=O)NCCC2CCCN2C)cnn1-c1nccc(-c2ccccc2F)n1 (stereo unspecified)	none
C/C=C(/C)C(=O)O[C@H]1C(C)=C2[C@H]([C@@H]1OC(=O)CCCCCCC)[C@@](C)(OC(C)=O)C[C@H](OC(=O)CCC)[C@@]1(O)[C@H]2OC(=O)[C@@]1(C)O	MARV entry inh 22µM, Lassa entry 45µM
CCC1CN(CC(=O)NCc2cc(C)n(C)n2)Cc2cc(OC)ccc2O1 (stereo unspecified)	none
FC(F)(F)CNc1nccc(-c2cnn3ncccc23)n1	none (no result: Lassa entry)
